# Screening data as filed in PubChem.
# Only some compounds are listed: those with a hit (about 7.9% of all), similar ones and a draw of the others.
# KB-3-1 tox = qHTS assay for MDR1-selective chemotherapeutics: Primary screen using the parental adenocarcinoma cell KB-3-1 | KB-3-1 viability, CellTiter-Glo ATP luminescence, 72 h | Potency, µM (doses to about 46.1 µM), hits mostly cytotoxic | 1.4% of 400,000 active | AID 1347075, 2019; further: on the % scale 0 is the no-effect control and ±100 the full control effect; nearly all actives have a fitted effect of over 60% in size
#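 Cytotoxicity in the drug-sensitive parental line KB-3-1 was scored as loss of CellTiter-Glo luminescence following 72 h incubation with compound. Values come from curve fitting of normalized concentration-response data.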
# HT1080NT lethal = qHTS for induction of synthetic lethality in tumor cells producing 2HG: qHTS for the HT-1080-NT fibrosarcoma cell line | HT-1080-NT fibrosarcoma viability, CellTiter-Glo ATP luminescence, 48 h | Potency, µM (titrated, usually from 46.1 µM), inactives show at the top dose activity, negative = less viability, hits mostly cytotoxic | 1.6% of 360,000 active;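 further: NT is the 2HG producing partner of a matched IDH1 knockdown line; 0% = DMSO-treated cells and -100% = media-only wells without cells; nearly all actives have a fitted effect of over 55% in size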
#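 Viability by CellTiter-Glo luminescence after 48 h compound exposure at 37C of HT-1080-NT cells (750/well, RPMI, 5% FBS). % activity scaled between DMSO wells and medium-only wells, then curve-fitted and categorized by curve class.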
# KB-V1 MDR tox = qHTS assay for MDR1-selective chemotherapeutics: Primary screen using the drug-selected MDR subline cells KB-V1. 3.4% of 400,000 active. AID 1347076, 2019. Potency, µM (top dose mostly 46.1 µM), actives largely listed as cytotoxic. KB-V1 MDR cells viability, CellTiter-Glo, 72 h; further: on the % scale 0 is the no-effect control and ±100 the full control effect; nearly all actives have a fitted effect of over 60% in size
#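 Following 72 h at 37 degrees C with compound, KB-V1 cell viability was read by CellTiter-Glo luminescence, medium being phenol-red-free DMEM plus 10% FBS; concentration-response parameters came from normalized, curve-fitted qHTS data.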
# SW480 rereplic = A quantitative high throughput screen for small molecules that induce DNA re-replication in SW480 colon adenocarcinoma cells; AID 624297, 2012; 1.8% of 340,000 active; Potency, µM (highest dose often 46.1 µM), for the others: top-dose re-replication activation, hits mostly activators; SW480 DNA re-replication, Hoechst DNA content imaging, 48 h; further: % of control where 0% means no effect; nearly all actives have a fitted effect of over 55% in size
#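 Compounds, transferred as 23 nL by pin tool, were incubated with cells for 48 hr; DNA content per nucleus was then quantified by Hoechst staining and fluorescence plate imaging.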
# HT1080 IDH1KD tx = qHTS for induction of synthetic lethality in tumor cells producing 2HG: qHTS for the HT-1080-IDH1KD cell line; HT-1080 IDH1 knockdown viability, ATP luminescence, 48 h; Potency, µM (highest dose often 46.1 µM), for inactives: at the highest dose activity, negative = toxicity, actives largely listed as cytotoxic; 2% of 360,000 active; AID 686971, 2013;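 further: 0% = DMSO wells and -100% = cell-free medium wells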
#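 Luminescent ATP read-out (CellTiter-Glo, 10 min at room temperature) after 48 h compound exposure at 37 °C gave viability of IDH1-knockdown HT-1080 cells. Activity was normalised to DMSO and cell-free wells, then fitted as concentration-response curves.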
# MCF10A rerep = A quantitative high throughput screen for small molecules that induce DNA re-replication in MCF 10a normal breast cells. MCF 10A DNA re-replication, Hoechst nuclear intensity, 48 h. Potency, µM (top dose mostly 46.1 µM), inactives show at the top dose activity, positive = re-replication, most hits filed as activators. 2.9% of 350,000 active; further: % of control where 0% means no effect; nearly all actives have a fitted effect of over 50% in size
# Active calls of the source: *; i = inactive; ? = inconclusive; · = not tested or not shown; [ ] = dose if it differs, or a comment. The call rests on the fitted dose curve; in most records, active means well fitted curve in the direction sought with a large enough effect; inconclusive means small, poorly fitted or top-dose-only effect, or another doubt; inactive means no such curve, though single readings can be large; an effect the other way counts as inactive or inconclusive. Potency means the concentration at half of the fitted maximal effect.
SMILES,KB-3-1 tox,HT1080NT lethal,KB-V1 MDR tox,SW480 rereplic,HT1080 IDH1KD tx,MCF10A rerep
CCc1ccc(NC(=O)CN2C(=O)C3(SCC(=O)N3c3ccc(F)c(F)c3)c3ccccc32)cc1 (centres undefined),?,·,i,·,·,·
CC1(C)CC(=O)C2=C(C1)NC(SCC(=O)Nc1ccccc1)=C(C#N)C2c1ccco1 (centres undefined),i,0%,i,?,-2%,16µM*
O=C(NCc1cccc(F)c1)c1cccc(NC(=O)c2nsc3ccccc23)c1,?,·,i,·,·,·
Cc1onc(-c2ccccc2Cl)c1C(=O)Nc1cccc(-c2cn3cccnc3n2)c1,i,-1%,16µM*,20%,-23%,?
Cc1ccc(C(C2C(=O)CC(C)(C)CC2=O)C2C(=O)CC(C)(C)CC2=O)s1,i,?,i,0%,-1%,18µM*
CC1CCCC(NC(=O)c2cccc(S(=O)(=O)N3CCOCC3)c2)C1C (centres undefined),i,5%,i,·,-1%,·
O=C(c1ccc2c(=O)n(Cc3ccco3)c(=S)[nH]c2c1)N1CCN(Cc2ccc3c(c2)OCO3)CC1,·,-10%,·,·,-11%,·
COc1ccc(C(=O)Nc2sc3c(c2C#N)CCN(C(C)=O)C3)cc1,8.2µM*,8.2µM*,?,23µM*,5.8µM*,23µM*
CN1/C(=C\C=[N+](C)c2ccccc2)C(C)(C)c2ccccc21,3.3µM*,7.1µM*,i,-3%,?,16%
COC(=O)c1cc(=O)n(Cc2cccs2)c(=Nc2ccccc2)s1,i,-22%,?,6%,-5%,10µM*
CN(C)C(=O)C1(c2ccccc2)CCN(S(=O)(=O)c2ccccc2)CC1,?,-4%,21µM*,-7%,-4%[9.24 µM],0%
NS(=O)(=O)Oc1ccccc1,i,8%,i,-6%,11%,-19%
COc1ccc(NS(=O)(=O)c2cc([N+](=O)[O-])ccc2NN=Cc2ccccc2OCC(=O)O)cc1,i,-3%,i,?,-15%,21µM*
O=C(CCSc1ccccc1)Nc1nc2c(s1)CCCC2,i,-11%,26µM*,1%,?,?
COc1ccc(OC)c(CNC(=O)Cc2ccc(NC(=O)N3CCSc4ncccc43)cc2)c1,i,·,i,·,·,·
COc1ccccc1C1=CC(=O)C[C@H](c2ccc(Cl)cc2)C1,i,?,i,?,?,22%
COc1cc(/C=C(\C#N)c2ccccn2)cc(OC)c1O,7.3µM*,-8%,?,?,-18%,?
O=C(Nc1ccc(F)c(F)c1)c1cnn2c1NC(=C1CC1)C=C2C(F)(F)F,?,·,i,·,·,·
CCc1ccc(Oc2nc3c(C)cccn3c(=O)c2/C=C(\C#N)c2nc3ccccc3s2)cc1,i,·,i,·,·,·
O=C(Nc1cc(S(=O)(=O)N2CCCCC2)ccc1Cl)c1ccccc1NS(=O)(=O)c1ccc(F)cc1,4.6µM*,0.58µM*,?,?,?,?
O=C(CSCc1ccc(F)cc1)N1CCN(c2ccccc2)CC1,i,4%,?,7%,-9%,10%
O=C(C1=C(O)C(=O)N(CCN2CCOCC2)C1c1ccc([N+](=O)[O-])cc1)c1cccs1 (centres undefined),i,19%,i,-3%,17%,3%
COc1ccc(-c2cn[nH]c2-c2ccc(OCc3ccccc3F)cc2O)cc1OC,?,29µM*,18µM*,?,18µM*,?
COc1ccc(OC)c(C2=NOC(C(=O)Nc3cccnc3)C2)c1 (centres undefined),i,16%,23µM*,-2%,25%,-8%
CCOc1ccc(/C=C2\CCC(C3CCCC3)C2=O)cc1 (centres undefined),i,23%,i,-1%,8%,4%
SMILES,KB-3-1 tox,HT1080NT lethal,KB-V1 MDR tox,SW480 rereplic,HT1080 IDH1KD tx,MCF10A rerep
COc1cccc(OCc2nc3ncc(Br)cc3[nH]2)c1,5.8µM*,2.2µM*,1µM*,-7%,?,-2%
Cc1ccc(CN2c3ccccc3S(=O)(=O)c3ccccc32)cc1,i,·,i,·,·,·
CC(OC(=O)Cc1n[nH]c(=O)c2ccccc12)C(=O)N(C)c1ccccc1 (centres undefined),?,?,i,·,?,·
COc1ccc(/C=C2\CCCc3c2nc2ccccc2c3C(=O)OCC(=O)c2c(N)n(C)c(=O)n(C)c2=O)cc1,·,·,·,?,·,4.6µM*
CCOc1cc(/C=N/NC(=O)N/N=C/c2ccc(O)c(OCC)c2)ccc1O,6.5µM*,1.8µM*,i,?,2.6µM*,?
Cc1cccc(N2CCN(c3ccc(C(=O)O)cc3NC(=O)c3cccc(Cl)c3)CC2C)c1 (centres undefined),i,·,?,·,·,·
C[C@H](c1ccccc1)N1C[C@H](COCc2ccccc2)Oc2cc(N3CC[C@H](N(C)C)C3)ccc2S1(=O)=O,?,23µM*,?,·,15µM*,·
Cc1ccc2c(=O)cc(C(=O)Nc3sc4c(c3C(N)=O)CCCC4)oc2c1,i,·,i,·,·,·
CC(NC(=O)c1cccnc1)C(=O)O (centres undefined),i,-3%,i,1µM*,-2%,-9%
CCOC(=O)[C@H](CCc1ccccc1)N[C@@H](C)C(=O)N1Cc2ccccc2C[C@H]1C(=O)O,i,18%,i,0%,5%,0.12µM*
NC(Cc1ccc(C(F)(F)F)cc1)c1csc(NC(=O)NCCc2ccccc2)n1 (centres undefined),?,23µM*,i,·,18µM*,·
COC(=O)[C@]1(C)N[C@H](CN(C)C(=O)C2CCCCC2)[C@@H]2C(=O)N(Cc3ccccc3)C(=O)[C@@H]21,i,8%,i,-13%,6%,0%
Cc1ccc2c(CN(C)Cc3ccccc3)cc(=O)oc2c1C,?,?,?,3%,?,0%
CCOc1ccc(NC(=O)CCc2c(C)nc3c(c(C)nn3-c3ccccc3)c2C)cc1,i,·,i,·,·,·
CCCNC(=O)c1ccc2c(c1)nc(C)n2-c1cccc(C)c1,i,23%,i,15%,25%,5%
COc1ccc2c(c1OC)OCC2C (centres undefined),?,3%,15µM*,8%,8%,?
CC(=O)C1=C(c2ccccc2)OC(N)=C(C#N)C1c1ccccc1C (centres undefined),i,10%,i,-6%,6%,-1%
Cc1cc(C)cc(C(=O)N2CC(=O)Nc3ccc(Br)cc3C2c2ccccc2)c1 (centres undefined),?,·,15µM*,·,·,·
